# Assay results taken from PubChem BioAssay (NCI).
# Values joined by “and” are separate entries in the source; they are usually repeats but may differ in a detail not shown here. Identical values can stand only once. About 83,000 compounds went through this panel and 20% of them were active in at least one assay; those are over-represented in the sample as a whole.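 Compound tested at a single concentration for 48 hours in 96-well plates; a percent growth value below 10 was scored as active.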 Values without a mark were called inactive. Active and inactive are the calls of the source.
# Tested on: MDA-MB-468 breast
# Test: NCI-60 one-dose screen, 48 h (100 = growth as untreated, 0 = no growth, -100 = all killed)
# Settings: 10 µM unless noted
row,Compound,growth
1,CCOC(=O)c1sc(NC(=O)c2cc(OC)c(OC)c(OC)c2)nc1C,92.2%
2,C=C(CNCCc1ccc(O)cc1)[C@@H]1CC[C@]2(COC3CCCCO3)CC[C@]3(C)[C@H](CC[C@@H]4[C@@]5(C)CCC(NCCO)C(C)(C)[C@@H]5CC[C@]43C)[C@@H]12 (some centres undefined),-80.1% (active)
3,COc1ccn2c(C(C)=O)cc(C(=O)c3ccc4c(c3)Sc3ccccc3N4)c2c1,-4.11% (active)
4,COC(=O)/C=C1/SC(=Nc2ccc(C)cc2)N(CCc2c[nH]c3ccc(O)cc23)C1=O,48%
5,Cc1ccc2c(n1)C(=O)C(Oc1ccc(Br)cc1)=CC2=O,91.3%
6,O=S(=O)(NCCNc1cc(-c2c(-c3cccc(O)c3)nc3sccn23)ccn1)c1ccc(Cl)cc1,51.5%
7,CCCCCCCCO/N=C\c1c2c(O)c3c(O)c(C)c4c(c3c1O)C(=O)C(C)(O/C=C\C(OC)C(C)C(OC(C)=O)C(C)C(O)C(C)C(O)C(C)/C=C\C=C(\C)C(=O)N2)O4 (centres undefined),3.49% (active)
8,CCOC(=O)c1ccc(Nc2ncnc3c2cnn3-c2cccc(F)c2)cc1,103%
9,CC(=O)[C@@H]1CC[C@]2(C(N)=O)CC[C@]3(C)[C@H](CC[C@@H]4[C@@]5(C)CCC(=O)C(C)(C)[C@@H]5CC[C@]43C)[C@@H]12,98.5%
10,COc1ccc(-c2c(N)n[nH]c2-c2cc(OC)c3c(c2)OCCO3)cc1,71.7%
11,COc1ccc(/C=C/C(=O)c2ccc(NC(=O)CSc3nc4c([nH]3)c(=O)n(C)c(=O)n4C)cc2)cc1OC,51.8%
12,O=C1Nc2ccccc2/C1=C\c1cccc(/C=C2/C(=O)Nc3ccccc32)n1,-33.2% (active)
13,CCOc1cccc(/C=N/NC(=O)C(=O)Nc2cccc(C(F)(F)F)c2)c1O,1.46% (active)
14,CCOC(=O)c1ccc(NC(=O)Nc2ncc(Cl)cc2Cl)cc1,95.1%
15,c1ccc2c(-c3c4ccsc4cc4[nH]c5ccccc5c34)c[nH]c2c1,15.7%
16,CC(CNC(Cc1ccccc1)c1ccccc1)NC(Cc1ccccc1)c1ccccc1 (centres undefined),14.5%
17,CCN(CC)CCNc1ccc(CO)c2sc3ccccc3c(=O)c12,-41.4% (active)

row,Compound,growth
1,O=C(/C=C/c1c[nH]c2ccccc12)c1cc2ccccc2o1,121%
2,COc1cc2c(Nc3ccc(Cl)c(Cl)c3F)ncnc2cc1OCC1C[C@@H]2CN(C)C[C@@H]2C1 (some centres undefined),-86.1% (active) and -71.9% (active)
3,CCCCSc1cc(C)nc(N)n1,95.8%
4,CN1C(=O)/C(=C\c2nc([P+](c3ccccc3)(c3ccccc3)c3ccccc3)c(N3CCOCC3)o2)SC1=S,10.1%
5,C/C(Cc1ccc(Cl)cc1)=C(\c1ccc(OCCN2CCCCCC2)cc1)c1ccc(OC(=O)c2ccccc2)cc1,48.1%
6,COc1ccc(/C=C(/c2ccccc2)[N+](=O)[O-])c(OC)c1,-56.5% (active)
7,CC(C)(C)c1cc(NC(=O)Nc2ccc(-c3cn4c5c(sc4n3)CCc3cn(CCCN4CCCCC4)cc3-5)cc2)no1,-76% (active)
8,COc1cc(-c2cc(-c3ccc(Nc4ncnc5cc(Cl)ccc45)cc3)nc(N3CCN(C)CC3)n2)cc(OC)c1OC,105%
9,c1ccc2sc(SCCCn3ccnc3)nc2c1,61.8%
10,COc1cc(-c2nn(-c3ccc(NC(=O)Nc4ccc(Cl)c(Cl)c4)cc3)cc2-c2ccncc2)ccc1Cl,30.4%
11,CNc1ccc(Br)cc1-c1n[nH]c(=O)[nH]c1=O,120%
12,Nc1c(C(=O)Nc2cccc(Br)c2)sc2nc3c(cc12)C(=O)CCC3,32.1%
13,Cc1cc(Nc2cc(N3CCN(C)CC3)nc(Sc3ccc(NC(=O)C4CC4)cc3)n2)n[nH]1,46.7%
14,COC(=O)[C@H](Cc1cn(C)cn1)NC(=O)[C@H](Cc1ccccc1)NC(=O)Nc1cc(C(F)(F)F)cc(C(F)(F)F)c1,-69.6% [100 µM] (active)
15,COC(=O)CCCCCCCCC(C)c1ccc(C(C)=O)cc1 (centres undefined),110%
16,CCN(CC)CCNC(=O)c1c(C)[nH]c(/C=C2\C(=O)Nc3cc(NC(=O)NC(=O)c4ccc(OC)cc4F)ccc32)c1C,75.2%
17,COC(=O)[C@]12CC[C@@H](C)[C@H](C)[C@@H]1C1=CC[C@@H]3[C@@]4(C)C[C@@H](OC(C)=O)[C@H](O)[C@@](C)(COC(C)=O)[C@@H]4[C@H](O)C[C@@]3(C)[C@]1(C)CC2,-90.2% (active)
